PubChem BioAssay (Tox21)
Results filed as inconclusive are left out. Active and inactive are the calls of the source. Unless noted, calls follow the shape of the dose curve; as a rule, active = well fitted curve in the direction sought with a large enough effect in the repeat runs; inconclusive = weak or mixed curves; inactive = no such curve, though single readings can be large; an effect the other way counts as inactive or inconclusive.

Tests used:
[1] = molecular target: Nuclear receptor subfamily 1 group I member 3 (Homo sapiens) (UniProt Q14994); assay: qHTS assay to identify small molecule antagonists of the constitutive androstane receptor (CAR) signaling pathway (AID 1224838);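 also: HepG2 cells stably expressing hCAR with CYP2B6 luciferase reporter stimulated by CITCO; nearly all actives have a fitted effect of over 40% in size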; also: potency is read from the fitted curve at half-maximal effect
Method in brief: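 Antagonism measured as luciferase signal (ONE-Glo, 30 min, room temperature) in CAR-stimulated cells: HepG2-CYP2B6-hCAR double-stable line exposed 24 hr at 37 C to compound in a 15-point series plus 50 nM CITCO.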

[2] = molecular target: Nuclear receptor subfamily 1 group I member 3 (Homo sapiens) (UniProt Q14994); assay: qHTS assay to identify small molecule agonists of the constitutive androstane receptor (CAR) signaling pathway (AID 1224839); also: nearly all actives have a fitted effect of over 15% in size; also: potency is read from the fitted curve at half-maximal effect;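 as to activation: HepG2 cells stably carrying human CAR and a CYP2B6 luciferase reporter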
Method in brief: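 Luminescence read-out (ONE-Glo, 30 min, room temperature) from double-stable HepG2-CYP2B6-hCAR cells exposed 24 h to 15-point compound series in presence of 0.75 uM PK11195 final.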

[3] = qHTS assay to identify small molecule antagonists of the estrogen related receptor signaling pathway with the pleiotropic PPARgamma coactivator (PGC) from Tox21 10K library - cell viability counter screen (AID 1224840; active = well fitted cell-killing curve with a large enough effect in the repeat runs, not every such curve was filed as active; also: nearly all actives have a fitted effect of over 40% in size)
Method in brief: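 Counter-screen for cytotoxicity: after 17.5 h compound exposure at 37 C, CellTiter-Fluor reagent added to PGC/ERR cells for 30 min and fluorescence read. Cells were seeded at 2,000 per well 6 h before dosing.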

[4] = qHTS assay to identify small molecule agonists of H2AX (AID 1224845; active = well fitted activation curve with a large enough effect in the signal ratio in the repeat runs, not every such curve was filed as active; the % refers to the signal ratio)
Method in brief: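 Wild-type CHO-K1 cells plated overnight, then exposed 3 hr at 37C to compounds at 15 concentrations (0.76% DMSO). Lysed, then HTRF anti-pH2AX(S139)-cryptate/anti-H2AX-d2 detection after 24 hr at room temperature; emissions 665 and 620 nm.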

[5] = qHTS assay to identify small molecule agonists of the hypoxia (HIF-1) signaling pathway (AID 1224846; active = well fitted activation curve with a large enough effect in the signal ratio in the repeat runs, not every such curve was filed as active; the % refers to the signal ratio)
Method in brief: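 Compounds added to ME-180 cells carrying hypoxia-response-element beta-lactamase reporter (0.5% dialyzed FBS, 5 h preplating), 17 h at 37C; agonist activity detected by CCF4-AM B/G FRET read-out.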

[6] = qHTS assay to identify small molecule agonists of H2AX - cell viability counter screen (AID 1224847; calls by dose curve; also: nearly all actives have a fitted effect of over 30% in size; also: potency is read from the fitted curve at half-maximal effect; as to activity change, negative = cytotoxicity: top concentration of the series differs between compounds)
Method in brief: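 CHO-K1 wt, 1000 cells/well, o/n 37C; cpds 15 conc, 3 h 37C, 0.76% DMSO; CellTiter-Glo, 30 min RT, luminescence.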

[7] = qHTS RealTime-Glo MT Cell Viability Assay in HepG2 cells - 24 hour (AID 1224867); also: nearly all actives have a fitted effect of over 50% in size; also: potency is read from the fitted curve at half-maximal effect
Method in brief: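 HepG2 cells (600/well) were dispensed with RealTime-Glo reagents, incubated 5 h at 37 °C, then treated with compounds in DMSO for up to 40 h. Nonlytic NanoLuc luminescence reflecting viable cells was read at each stated time point.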

[8] = qHTS RealTime-Glo MT Cell Viability Assay in HEK293 cells - 32 hour (AID 1224868); also: nearly all actives have a fitted effect of over 50% in size; also: potency is read from the fitted curve at half-maximal effect; as to activity change, negative = cytotoxic: top concentration of the series differs between compounds
Method in brief: (§1)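 HEK293 cells seeded with NanoLuc/prosubstrate reagent, rested 5 h at 37 C, then dosed and kept at 37 C up to 40 h. Nonlytic real-time luminescence from viable cells read at 0, 8, 16, 24, 32 and 40 h.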

[9] = A CellTox Green Cytotoxicity Assay to monitor cytotoxicity in HEK293 cells - 0 hour (AID 1224869); also: nearly all actives have a fitted effect of over 50% in size; also: potency is read from the fitted curve at half-maximal effect
Method in brief: (§2)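 Fluorescence from a DNA-binding dye excluded by viable cells was measured repeatedly in the same HEK293 wells (600 cells/well) during continuous compound exposure at 37 C. Each assay gives one read point: 0, 8, 16, 24, 32 or 40 h.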

[10] = qHTS RealTime-Glo MT Cell Viability Assay in HepG2 cells - 40 hour (AID 1224870); also: nearly all actives have a fitted effect of over 50% in size; also: potency is read from the fitted curve at half-maximal effect
Method in brief: (§3)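 HepG2 cells mixed with RealTime-Glo MT reagents (NanoLuc plus cell-permeant prosubstrate) were seeded at 600 cells/well, incubated 5 h at 37 C/5% CO2, then pinned with compounds in DMSO; nonlytic luminescence tracked viability during 40 h treatment.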

[11] = A CellTox Green Cytotoxicity Assay to monitor cytotoxicity in HEK293 cells - 40 hour (AID 1224871); also: nearly all actives have a fitted effect of over 45% in size; also: potency is read from the fitted curve at half-maximal effect
Method in brief: as §2

[12] = qHTS RealTime-Glo MT Cell Viability Assay in HEK293 cells - 16 hour (AID 1224872); also: nearly all actives have a fitted effect of over 50% in size; also: potency is read from the fitted curve at half-maximal effect; as to activity change, negative = cytotoxicity: top concentration of the series differs between compounds
Method in brief: as §1

[13] = qHTS RealTime-Glo MT Cell Viability Assay in HepG2 cells - 8 hour (AID 1224873); also: nearly all actives have a fitted effect of over 55% in size; also: potency is read from the fitted curve at half-maximal effect
Method in brief: as §3

[14] = qHTS RealTime-Glo MT Cell Viability Assay in HEK293 cells - 40 hour (AID 1224874); conditions: RealTime-Glo luminescence; max response: hits give low values; also: nearly all actives have a fitted effect of over 50% in size; also: potency is read from the fitted curve at half-maximal effect
Method in brief: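 Luminescence, which tracks viable cell number through reduction of the prosubstrate to a NanoLuc substrate, was read over continuous 37 C culture. Cells (600/well) were premixed with reagent and rested 5 h before 23 nL of compound in DMSO was pinned.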

[15] = qHTS assay to identify small molecule agonists of the estrogen related receptor signaling pathway with the pleiotropic PPARgamma coactivator (PGC) from Tox21 10K library (AID 1224842); also: nearly all actives have a fitted effect of over 15% in size
Method in brief: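 PGC/ERR reporter cells (NTP line) were seeded 2,000 per well, rested 6 h at 37 C/5% CO2, then pin-dosed with compounds in DMSO for 18 h at 37 C; luciferase read by One-Glo luminescence after 30 min at room temperature.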

[16] = molecular target: Thyrotropin receptor (Homo sapiens) (UniProt P16473); assay: qHTS assay to identify small molecule agonists of the thyroid stimulating hormone receptor (TSHR) signaling pathway (AID 1224843; calls by dose curve; also: nearly all actives have a fitted effect of over 45% in size; also: potency is read from the fitted curve at half-maximal effect)
Method in brief: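 Using 15 concentrations per compound in triplicate, cAMP production was monitored in TSHR-HEK293 cells after 30 min compound incubation at RT; HTRF reagents followed, with fluorescence intensity recorded after 1 h.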

[17] = qHTS assay to identify small molecule agonists of the hypoxia (HIF-1) signaling pathway - cell viability counter screen (AID 1224844; calls by dose curve; also: nearly all actives have a fitted effect of over 50% in size; also: potency is read from the fitted curve at half-maximal effect)
Method in brief: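 Cytotoxicity measured by CellTiter-Glo ATP luminescence in the wells also read for beta-lactamase signal. Cells were HRE-bla ME-180 (2,000/well, 0.5% dialyzed FBS), exposed to compounds for 17 h at 37C.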

[18] = qHTS assay to identify small molecule antagonists of the estrogen related receptor (ERR) signaling pathway from Tox21 library (AID 1224848); also: nearly all actives have a fitted effect of over 50% in size; also: potency is read from the fitted curve at half-maximal effect
Method in brief: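 Tox21 10K compounds in DMSO tested for ERR pathway antagonism in NTP's ERR cell line; 18 h, 37 C exposure; ONE-Glo luminescence.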

[19] = qHTS assay to identify small molecule agonists of the estrogen related receptor (ERR) signaling pathway from Tox21 library (AID 1224849; calls by dose curve; also: nearly all actives have a fitted effect of over 15% in size); conditions: ERR reporter cell line, ONE-Glo luciferase, 18 h; at 92.4 µM (top of the series) unless noted
Method in brief: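 Luminescent agonist read-out (One-Glo, 30-minute room-temperature incubation) following 18-hour compound treatment at 37 C of the ERR cell line, which had been plated 6 hours before dosing.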

[20] = qHTS assay to identify small molecule antagonists of the estrogen related receptor signaling pathway with the pleiotropic PPARgamma coactivator (PGC) from Tox21 10K library (AID 1224841; call rule not given here; also: potency is read from the fitted curve at half-maximal effect)
Method in brief: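 Luminescence (One-Glo, 30 min at room temperature) after 18 h compound treatment at 37 C of PGC/ERR reporter cells plated at 2,000 cells/well and settled 6 h beforehand.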
% is scaled to controls: 0 for no effect and ±100 for the full control effect.

Sequence of Nuclear receptor subfamily 1 group I member 3 (Homo sapiens) (Q14994 whole entry, looked up): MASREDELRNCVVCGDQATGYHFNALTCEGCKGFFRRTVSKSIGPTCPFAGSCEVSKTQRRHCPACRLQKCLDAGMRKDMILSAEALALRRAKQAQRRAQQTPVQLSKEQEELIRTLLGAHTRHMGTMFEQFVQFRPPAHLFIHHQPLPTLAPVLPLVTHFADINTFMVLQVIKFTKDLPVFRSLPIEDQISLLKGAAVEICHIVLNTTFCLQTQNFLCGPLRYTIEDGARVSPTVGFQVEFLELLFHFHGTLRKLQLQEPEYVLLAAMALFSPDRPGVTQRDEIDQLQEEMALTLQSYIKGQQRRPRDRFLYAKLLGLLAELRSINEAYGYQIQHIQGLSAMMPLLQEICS
Sequence of Thyrotropin receptor (Homo sapiens) (P16473 whole entry, looked up): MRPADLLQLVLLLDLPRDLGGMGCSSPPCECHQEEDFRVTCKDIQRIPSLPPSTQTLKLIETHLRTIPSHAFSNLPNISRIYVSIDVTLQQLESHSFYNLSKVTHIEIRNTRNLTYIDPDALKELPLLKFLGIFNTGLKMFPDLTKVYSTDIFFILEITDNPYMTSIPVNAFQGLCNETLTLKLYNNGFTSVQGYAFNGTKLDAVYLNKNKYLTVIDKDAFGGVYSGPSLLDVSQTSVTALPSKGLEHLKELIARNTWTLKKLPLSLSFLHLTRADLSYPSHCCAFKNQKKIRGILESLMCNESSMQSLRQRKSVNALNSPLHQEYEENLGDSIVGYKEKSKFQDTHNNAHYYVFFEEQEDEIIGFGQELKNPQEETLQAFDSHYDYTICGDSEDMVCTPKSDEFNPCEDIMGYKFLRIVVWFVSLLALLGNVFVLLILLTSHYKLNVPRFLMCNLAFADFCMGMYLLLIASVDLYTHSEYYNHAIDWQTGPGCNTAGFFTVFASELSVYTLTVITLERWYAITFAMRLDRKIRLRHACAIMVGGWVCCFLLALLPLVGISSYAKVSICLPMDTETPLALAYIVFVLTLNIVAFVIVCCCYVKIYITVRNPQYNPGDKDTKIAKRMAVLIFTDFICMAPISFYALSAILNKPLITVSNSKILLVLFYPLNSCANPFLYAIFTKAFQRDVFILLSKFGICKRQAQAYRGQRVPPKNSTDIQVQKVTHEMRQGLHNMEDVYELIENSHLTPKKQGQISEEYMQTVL

CC1CCC(C(C)(C)O)CC1 (stereo unspecified)
inactive: Potency [1] | Potency [2] | Potency [3] | Potency [4] | Potency [5] | Potency [6] | Potency [7] | Potency [8] | Potency [9] | Potency [10] | Potency [11] | Potency [12] | Potency [13] | max response [14] 0.893%

CCCCCCCCOC(=O)c1cc(O)c(O)c(O)c1
active: Potency [6] 89.8 µM | Potency [18] 3.44 µM | Potency [7] 19.5 µM | Potency [8] 11 µM | Potency [12] 6.92 µM | Potency [13] 17.4 µM | Potency [14] 11 µM
inactive: Potency [1] | Potency [2] | Potency [15] | Potency [16] | Potency [17] | activity change, positive = activation [19] -45.2% | Potency [9]

O=C1CCCCCCCCCCCCCC1
active: Potency [2] 30.6 µM | Potency [11] 43.6 µM
inactive: Potency [1] | Potency [20] | Potency [15] | Potency [16] | Potency [6] | Potency [18] | activity change, positive = activation [19] 1.09% | Potency [7] | Potency [8] | Potency [9] | Potency [10] | Potency [12] | max response [14] -11.7%

CCc1cccc(C)c1N(C(=O)C(=O)O)C(C)COC (stereo unspecified)
inactive: Potency [1] | Potency [2] | Potency [3] | Potency [16] | Potency [4] | Potency [5] | Potency [6] | Potency [7] | Potency [8] | Potency [9] | Potency [10] | Potency [11] | Potency [12] | Potency [13] | max response [14] 10.9%

CN1CCN(CCCN2c3ccccc3Sc3ccc(C(F)(F)F)cc32)CC1
inactive: Potency [1] | Potency [2] | Potency [15] | Potency [16] | activity change, positive = activation [19] -69.1% [at 42.5 µM] | Potency [9]
active: Potency [20] 29.8 µM | Potency [17] 16.9 µM | Potency [18] 33.5 µM | Potency [7] 23.9 µM | Potency [8] 23.9 µM | Potency [11] 26.8 µM | Potency [12] 21.3 µM | Potency [14] 23.9 µM

NCc1ccco1
inactive: Potency [1] | Potency [2] | Potency [16] | Potency [17] | Potency [4] | Potency [5] | Potency [6] | Potency [7] | Potency [9] | Potency [10] | Potency [11] | Potency [12] | Potency [13] | max response [14] 18.6%

O=C1C=CC(=O)N1c1cccc(N2C(=O)C=CC2=O)c1
inactive: Potency [2] | Potency [15] | activity change, positive = activation [19] -72.9% | Potency [9]
active: Potency [1] 61.1 µM | Potency [20] 77 µM | Potency [16] 5.45 µM | Potency [6] 45 µM | Potency [18] 68.6 µM | Potency [7] 15.5 µM | Potency [8] 9.77 µM | Potency [10] 17.4 µM | Potency [12] 12.3 µM | Potency [13] 21.9 µM | Potency [14] 9.77 µM

Nc1cccnc1N
inactive: Potency [1] | Potency [2] | Potency [16] | Potency [17] | Potency [5] | Potency [6] | Potency [7] | Potency [9] | Potency [10] | Potency [11]

COc1ccc(OC)c(N=Nc2c(O)ccc3ccccc23)c1
active: Potency [2] 12.2 µM | Potency [17] 38.9 µM | Potency [6] 40.1 µM
inactive: Potency [1] | Potency [16] | Potency [18] | activity change, positive = activation [19] -14.1% | Potency [7] | Potency [9] | Potency [10] | Potency [11]

O=S(=O)(c1ccc(OCc2ccccc2)cc1)c1ccccc1O
active: Potency [6] 45 µM | Potency [18] 19.3 µM | Potency [14] 19.5 µM
inactive: Potency [1] | Potency [2] | Potency [15] | Potency [16] | Potency [4] | activity change, positive = activation [19] -29% | Potency [7] | Potency [9] | Potency [10] | Potency [11] | Potency [13]

CCN(CC)c1ccc(N=Nc2ccccc2)cc1
active: Potency [2] 13.7 µM | Potency [6] 113 µM | Potency [8] 49 µM | Potency [12] 49 µM | Potency [14] 54.9 µM
inactive: Potency [1] | Potency [16] | Potency [7] | Potency [9] | Potency [10] | Potency [11] | Potency [13]

O=C(O)CN(CCCN(CC(=O)O)CC(=O)O)CC(=O)O
inactive: activity, negative = inhibition [1] -21.7% [at 19 µM] | activation [2] -1.05% [at 19 µM] | activation [16] -0.184% [at 19 µM] | activity change, negative = cytotoxicity [17] -18% [at 15.8 µM] | activation [5] 1.13% [at 15.8 µM] | activity change, negative = cytotoxicity [6] 0.112% [at 31.6 µM] | activity change, negative = cytotoxicity [7] -3.25% [at 15.8 µM] | activity change, negative = cytotoxic [8] -12.4% [at 15.8 µM] | cytotoxicity [9] -2.37% [at 15.8 µM] | activity change, negative = cytotoxic [10] 22.2% [at 15.8 µM] | cytotoxicity increase [11] 0.268% [at 15.8 µM] | activity change, negative = cytotoxicity [12] -5.66% [at 15.8 µM] | max response [14] -7.68%

CCOC(=O)[C@H](O)[C@@H](O)C(=O)OCC
inactive: Potency [1] | Potency [2] | Potency [3] | Potency [17] | Potency [4] | Potency [5] | Potency [6] | Potency [7] | Potency [8] | Potency [9] | Potency [10] | Potency [11] | Potency [12] | Potency [13] | max response [14] 5.68%

COc1cc(/C=C/C(=O)CC(=O)/C=C/c2ccc(O)c(OC)c2)ccc1O
active: Potency [1] 54.8 µM | Potency [20] 19.4 µM | Potency [18] 13.8 µM | Potency [8] 24.7 µM | Potency [9] 22 µM | Potency [11] 24.7 µM | Potency [12] 24.7 µM
inactive: Potency [2] | Potency [15] | activity change, positive = activation [19] -73.6%

CSc1nnc(C(C)(C)C)c(=O)[nH]1
inactive: Potency [1] | Potency [2] | Potency [3] | Potency [17] | Potency [4] | Potency [5] | Potency [7] | Potency [8] | Potency [9] | Potency [10] | Potency [11] | Potency [12] | Potency [13]

CC(C)(C)c1ccc(OC2CCCCC2O)cc1 (stereo unspecified)
inactive: Potency [1] | Potency [3] | Potency [16] | Potency [4] | Potency [5] | Potency [7] | Potency [9] | Potency [10] | Potency [13]
active: Potency [2] 27.3 µM | Potency [6] 71.3 µM | Potency [11] 49 µM
